# Values joined by “and” are separate entries in the source; they are usually repeats but may differ in a detail not shown here. Equal entries are not always repeated.
# Target: Solute carrier family 2, facilitated glucose transporter member 1 (Homo sapiens) (UniProt P11166)
# Test: ST_JUDE_LEISH: Cytotoxicity at 2uM final concentration against transgenic Leishmania Mexicana promastigotes LmGLUT1 that are glucose transport deficient and complemented with the human glucose transporter GLUT1. Activity is measured by DNA content using SYBR green in vitro
# Type: functional
# Sequence of Solute carrier family 2, facilitated glucose transporter member 1 (Homo sapiens) (P11166 whole entry): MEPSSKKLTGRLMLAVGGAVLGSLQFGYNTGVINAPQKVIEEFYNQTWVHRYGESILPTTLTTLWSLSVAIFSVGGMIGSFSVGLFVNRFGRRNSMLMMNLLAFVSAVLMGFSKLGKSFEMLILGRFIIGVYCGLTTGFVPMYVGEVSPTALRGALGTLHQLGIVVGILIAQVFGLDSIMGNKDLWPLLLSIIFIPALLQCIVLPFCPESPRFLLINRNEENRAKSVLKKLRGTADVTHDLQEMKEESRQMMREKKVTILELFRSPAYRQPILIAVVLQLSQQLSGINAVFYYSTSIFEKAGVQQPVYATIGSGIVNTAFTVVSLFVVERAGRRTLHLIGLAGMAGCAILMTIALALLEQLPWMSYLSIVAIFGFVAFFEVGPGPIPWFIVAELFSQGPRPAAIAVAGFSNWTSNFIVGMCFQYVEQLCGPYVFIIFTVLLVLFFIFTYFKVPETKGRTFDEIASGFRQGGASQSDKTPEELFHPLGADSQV
row,Structure (SMILES),inhibition
1,CN(C)c1cccc(CCNCCc2c[nH]c3ccc(Cl)cc23)c1,-1.51%
2,CS(=O)(=O)Nc1ccc2[nH]cc(C3CCN(CC4CCC(NC(=O)/C=C/c5ccccc5Cl)CC4)CC3)c2c1 (stereo not drawn),-1.96%
3,CC[C@H]1CN2CC[C@H]1C[C@H]2[C@H](O)c1cc(-c2ccc(F)cc2)nc2ccc(OC)cc12,0.09%
4,CCCc1ccc2c(c1O)CCC(N(CCC)CCC)C2 (stereo not drawn),2.32%
5,CSc1ccc(C[C@@H](C)NC[C@H](O)c2cccc(Cl)c2)cc1,2.36%
6,O=C(/C=C/c1ccc(Cl)c(Cl)c1)N1CCC(CN2CCC(c3c(-c4ccc(F)cc4)[nH]c4ccccc34)CC2)CC1,0.15%
7,O=c1n[n+](C2CCCCC2)[n-]o1,-0.73%
8,CC(Cc1ccc(OCCCCOc2ccccc2)cc1)NCCc1ccccc1Cl (stereo not drawn),15%
9,COc1cc(NCCCNC(=O)c2cn(Cc3ccccc3)c3ccccc23)nc2ccccc12,-0.26%
10,OC1(c2ccc(Cl)c(C(F)(F)F)c2)CCN(CCOC2c3ccccc3CSc3ccc(Cl)cc32)CC1 (stereo not drawn),2.52%
11,O=[N+]([O-])c1ccc(Oc2c(Cl)cc(S(=O)(=O)N3CCC(CN4CCC(c5c[nH]c6ccccc56)CC4)CC3)cc2Cl)c(Cl)c1,1.89%
12,Cc1[nH]c2ccc(O)cc2c1C1CCN(CC2CCC(NC(=O)/C=C/c3ccc(Cl)c(Cl)c3)CC2)CC1 (stereo not drawn),0.37%
13,O=C(/C=C/c1cc(C(F)(F)F)ccc1F)N1CCC(CN2CCC(c3c[nH]c4ccccc34)CC2)CC1,1.52%
14,COC(=O)C(C)(C)c1ccc(CC(C)NCC(O)c2cccc(C(F)(F)F)c2)cc1 (stereo not drawn),10.5%
15,O=C(Nc1cc(C(F)(F)F)cc(C(F)(F)F)c1)N1CCC(CN2CCC(c3c[nH]c4ccccc34)CC2)CC1,2.61%
16,O=C(/C=C/c1ccc(C(F)(F)F)cc1)NC1CCC(CN2CCC(c3c[nH]c4ccccc34)CC2)CC1 (stereo not drawn),5.55% and -0.04%
17,O=C(Cc1cc(=O)oc2cc(O)ccc12)NC1CCC(CN2CCC(c3c[nH]c4ccccc34)CC2)CC1 (stereo not drawn),2.39%
18,CC[C@H]1CN2CC[C@H]1C[C@H]2[C@H](O)c1cc(/C=C/c2ccc(F)cc2)nc2ccc(OC)cc12,4.05%
19,O=C(/C=C/c1ccc(Cl)c(Cl)c1)NC1CCC(CN2CCC(c3c[nH]c4cc(C(F)(F)F)ccc34)CC2)CC1 (stereo not drawn),6.9% and 1.89%
20,O=C(/C=C/c1ccc(Cl)c(Cl)c1)N1CCC(CN2CCC(c3c(-c4ccccc4)[nH]c4ccccc34)CC2)CC1,-1.32%

row,Structure (SMILES),inhibition
1,O=C(NC1CCC(CN2CCC(c3c[nH]c4ccccc34)CC2)CC1)c1cn(Cc2ccccc2)c2ccccc12 (stereo not drawn),0.71%
2,c1ccc2c(NCCCCCCCCCNc3c4ccccc4nc4ccccc34)c3ccccc3nc2c1,3.03%
3,CCC(C)CN1CCC(N(C)c2cc(NC(=O)c3ccc(F)cc3)ccn2)CC1 (stereo not drawn),-0.37%
4,O=C(Cc1c(-c2ccccc2)[nH]c2ccccc12)NC1CCC(CN2CCC(c3c[nH]c4ccccc34)CC2)CC1 (stereo not drawn),4.32%
5,O=C(/C=C/c1ccc(Cl)c(Cl)c1)N1CCC(CN2CCC(c3c[nH]c4ccccc34)C(O)C2)CC1 (stereo not drawn),7.48%
6,O=C(Nc1ccc(CN2CCC(c3c[nH]c4ccc(O)cc34)CC2)cc1)c1ccc(-c2ccccc2)cc1,5.73%
7,Cc1[nH]c2cc(Cl)ccc2c1C1=CCN(CCCCC2(C)C(=O)Nc3ccccc32)CC1 (stereo not drawn),2.01%
8,Cc1[nH]c2ccc(O)cc2c1C1CCN(CC2CCC(NC(=O)/C=C/c3c(Cl)cccc3Cl)CC2)CC1 (stereo not drawn),1.67%
9,CNCCN(C)C(=O)Oc1c(Br)c(C)nc(C)c1-c1ccc(Oc2ccc(OC(F)(F)F)cc2)cc1,2.73%
10,CC[C@H]1CN2CC[C@H]1C[C@H]2[C@H](O)c1ccnc2ccc(C#N)cc12,0.59%
11,CN1CC=C(c2c[nH]c3ccc(Br)cc23)CC1,1.93%
12,Oc1ccc2[nH]cc(C3=CCN(CCc4ccccc4)CC3)c2c1,15.8%
13,CCCCCC(C)C(C)c1cc(O)c2c(c1)OC1(C(C)C)CC(O)C(C)C2C1 (stereo not drawn),5.93%
14,Cc1c2ccncc2c(C)c2c1[nH]c1ccccc12,17.5%
15,O=C(/C=C/c1ccc(Cl)c(Cl)c1)NCCCCCN1C2CCC1CC(c1c[nH]c3ccccc13)C2 (stereo not drawn),0.42%
16,O=C(C=Cc1cccc(Cl)c1Cl)NC1CCC(CN2CCC(c3c[nH]c4ccccc34)CC2)CC1 (stereo not drawn),9.75% and 1.21%
17,COc1ccc(C[C@H]2NC[C@H](O)[C@H]2OC(C)=O)cc1,105%
18,CC(=O)N(Cc1ccccc1-c1cccc(CNCCc2ccccc2)c1)C1CCN(Cc2ccccc2)CC1,8.96%
19,CO/C(=C\C=C\c1cc2cc(Cl)c(Cl)cc2[nH]1)C(=O)N[C@H]1CN2CCC1CC2,0.86%

# Target: Hexose transporter 1 (Plasmodium falciparum) (UniProt O97467)
# Test: ST_JUDE_LEISH: Cytotoxicity at 2uM final concentration against transgenic Leishmania Mexicana promastigotes LmPfHT that are glucose transport deficient and complemented with the Plasmodium falciparum hexose transporter. Activity is measured by DNA content using SYBR green in vitro
# Type: functional
row,Structure (SMILES),inhibition
1,CN(C)c1cccc(CCNCCc2c[nH]c3ccc(Cl)cc23)c1,4.45%
2,CS(=O)(=O)Nc1ccc2[nH]cc(C3CCN(CC4CCC(NC(=O)/C=C/c5ccccc5Cl)CC4)CC3)c2c1 (stereo not drawn),1.23%
3,CC[C@H]1CN2CC[C@H]1C[C@H]2[C@H](O)c1cc(-c2ccc(F)cc2)nc2ccc(OC)cc12,-0.06%
4,CCCc1ccc2c(c1O)CCC(N(CCC)CCC)C2 (stereo not drawn),2.51%
5,CSc1ccc(C[C@@H](C)NC[C@H](O)c2cccc(Cl)c2)cc1,1.34%
6,O=C(/C=C/c1ccc(Cl)c(Cl)c1)N1CCC(CN2CCC(c3c(-c4ccc(F)cc4)[nH]c4ccccc34)CC2)CC1,-1.9%
7,O=c1n[n+](C2CCCCC2)[n-]o1,-0.13%
8,CC(Cc1ccc(OCCCCOc2ccccc2)cc1)NCCc1ccccc1Cl (stereo not drawn),19.8%
9,COc1cc(NCCCNC(=O)c2cn(Cc3ccccc3)c3ccccc23)nc2ccccc12,-0.48%
10,OC1(c2ccc(Cl)c(C(F)(F)F)c2)CCN(CCOC2c3ccccc3CSc3ccc(Cl)cc32)CC1 (stereo not drawn),1.04%
11,O=[N+]([O-])c1ccc(Oc2c(Cl)cc(S(=O)(=O)N3CCC(CN4CCC(c5c[nH]c6ccccc56)CC4)CC3)cc2Cl)c(Cl)c1,0.25%
12,Cc1[nH]c2ccc(O)cc2c1C1CCN(CC2CCC(NC(=O)/C=C/c3ccc(Cl)c(Cl)c3)CC2)CC1 (stereo not drawn),0.95%
13,O=C(/C=C/c1cc(C(F)(F)F)ccc1F)N1CCC(CN2CCC(c3c[nH]c4ccccc34)CC2)CC1,1.34%
14,COC(=O)C(C)(C)c1ccc(CC(C)NCC(O)c2cccc(C(F)(F)F)c2)cc1 (stereo not drawn),6.92%
15,O=C(Nc1cc(C(F)(F)F)cc(C(F)(F)F)c1)N1CCC(CN2CCC(c3c[nH]c4ccccc34)CC2)CC1,3.46%
16,O=C(/C=C/c1ccc(C(F)(F)F)cc1)NC1CCC(CN2CCC(c3c[nH]c4ccccc34)CC2)CC1 (stereo not drawn),5.47% and -0.38%
17,O=C(Cc1cc(=O)oc2cc(O)ccc12)NC1CCC(CN2CCC(c3c[nH]c4ccccc34)CC2)CC1 (stereo not drawn),2.2%
18,CC[C@H]1CN2CC[C@H]1C[C@H]2[C@H](O)c1cc(/C=C/c2ccc(F)cc2)nc2ccc(OC)cc12,1.87%
19,O=C(/C=C/c1ccc(Cl)c(Cl)c1)NC1CCC(CN2CCC(c3c[nH]c4cc(C(F)(F)F)ccc34)CC2)CC1 (stereo not drawn),4.9% and -0.14%
20,O=C(/C=C/c1ccc(Cl)c(Cl)c1)N1CCC(CN2CCC(c3c(-c4ccccc4)[nH]c4ccccc34)CC2)CC1,1.74%

row,Structure (SMILES),inhibition
1,O=C(NC1CCC(CN2CCC(c3c[nH]c4ccccc34)CC2)CC1)c1cn(Cc2ccccc2)c2ccccc12 (stereo not drawn),1.32%
2,c1ccc2c(NCCCCCCCCCNc3c4ccccc4nc4ccccc34)c3ccccc3nc2c1,6.11%
3,CCC(C)CN1CCC(N(C)c2cc(NC(=O)c3ccc(F)cc3)ccn2)CC1 (stereo not drawn),0.64%
4,O=C(Cc1c(-c2ccccc2)[nH]c2ccccc12)NC1CCC(CN2CCC(c3c[nH]c4ccccc34)CC2)CC1 (stereo not drawn),4%
5,O=C(/C=C/c1ccc(Cl)c(Cl)c1)N1CCC(CN2CCC(c3c[nH]c4ccccc34)C(O)C2)CC1 (stereo not drawn),2.3%
6,O=C(Nc1ccc(CN2CCC(c3c[nH]c4ccc(O)cc34)CC2)cc1)c1ccc(-c2ccccc2)cc1,3.85%
7,Cc1[nH]c2cc(Cl)ccc2c1C1=CCN(CCCCC2(C)C(=O)Nc3ccccc32)CC1 (stereo not drawn),0.91%
8,Cc1[nH]c2ccc(O)cc2c1C1CCN(CC2CCC(NC(=O)/C=C/c3c(Cl)cccc3Cl)CC2)CC1 (stereo not drawn),0.48%
9,CNCCN(C)C(=O)Oc1c(Br)c(C)nc(C)c1-c1ccc(Oc2ccc(OC(F)(F)F)cc2)cc1,3.16%
10,CC[C@H]1CN2CC[C@H]1C[C@H]2[C@H](O)c1ccnc2ccc(C#N)cc12,1.86%
11,CN1CC=C(c2c[nH]c3ccc(Br)cc23)CC1,0.19%
12,Oc1ccc2[nH]cc(C3=CCN(CCc4ccccc4)CC3)c2c1,18.1%
13,CCCCCC(C)C(C)c1cc(O)c2c(c1)OC1(C(C)C)CC(O)C(C)C2C1 (stereo not drawn),5.5%
14,Cc1c2ccncc2c(C)c2c1[nH]c1ccccc12,20.9%
15,O=C(/C=C/c1ccc(Cl)c(Cl)c1)NCCCCCN1C2CCC1CC(c1c[nH]c3ccccc13)C2 (stereo not drawn),1.9%
16,O=C(C=Cc1cccc(Cl)c1Cl)NC1CCC(CN2CCC(c3c[nH]c4ccccc34)CC2)CC1 (stereo not drawn),23.6% and 3.22%
17,COc1ccc(C[C@H]2NC[C@H](O)[C@H]2OC(C)=O)cc1,103%
18,CC(=O)N(Cc1ccccc1-c1cccc(CNCCc2ccccc2)c1)C1CCN(Cc2ccccc2)CC1,7.85%
19,CO/C(=C\C=C\c1cc2cc(Cl)c(Cl)cc2[nH]1)C(=O)N[C@H]1CN2CCC1CC2,-0.23%

# — ChEMBL document CHEMBL3433997, “St. Jude Leishmania screening dataset” (2016)
